Assay results taken from PubChem BioAssay (Tox21).
Records with an inconclusive call do not appear. Unmarked numbers belong to inactive results. The call rests on the fitted dose curve. Where a SMILES comes first, the peptide text is derived from it.

Assay: qHTS assay to identify small molecule agonists of the endoplasmic reticulum stress response signaling pathway - cell viability counter screen (AID 1159517); further: nearly all actives have a fitted effect of over 50% in size
Settings: ESRE-bla HeLa viability, CellTiter-Glo luminescence, 5 h; series mostly up to 61 µM; activity change, negative = cytotoxicity: at the top concentration
Source text: U.S. Tox21 Program National Center for Advancing Translational Sciences [NCATS] NIH Chemical Genomics Center [NCGC] U.S. Environmental Protection Agency [EPA] National Institutes of Environmental Health Sciences [NIEHS] National Toxicology Program [NTP] U.S. Food and Drug Administration [FDA] Tox21 Assay Overview: Endoplasmic Reticulum (ER) plays an important role in cellular signaling, protein folding/maturation, stress response, lipid biosynthesis, calcium storage and release etc. Under stress conditions, proteins in ER misfold or unfold, and leading to the expression of ER stress responsive genes. ER stress has been associated with a variety of pathophysiological conditions such as cancer, inflammation, neurodegenerative diseases, diabetes, ischemic heart disease etc. To identify the compounds that induce ER stress response, an ER stress reporter cell line, CellSensor ESRE-bla HeLa (Life Technologies, Carlsbad, CA) containing a beta-lactamase reporter gene under control of the Endoplasmic reticulum Stress Response Element (ESRE) was used to screen Tox21 10K compound library. The cytotoxicity of the Tox21 compound library against the ESRE-bla HeLa cell line was tested in parallel by measuring cell viability using the CellTiter-Glo assay in the same wells.
Tox21 Assay Protocol Summary: ESRE-bla HeLa cells were dispensed at 1,500 cells/6 uL of assay medium per well into black wall/clear-bottom 1536-well plates using a Multidrop Combi (ThermoFisher Scientific, Waltham, MA) dispenser. After the assay plates were incubated at 37 C and 5% CO2 for an overnight, 23 nL of compounds dissolved in DMSO, positive controls or DMSO only was transferred to the assay plate by a Pintool station (Kalypsys, San Diego, CA). The assay plates were incubated at 37 C and 5% CO2 for 5 hr. One uL of LiveBLAzer B/G FRET substrate (Life Technologies) was added using a FRD (Flying Reagent Dispenser, Aurora Discovery, San Diego, CA) and the plates were incubated at room temperature for 2 hr. Fluorescence intensity (405 nm excitation, 460 nm and 530 nm emissions) was measured using an Envision plate reader (PerkinElmer, Shelton, CT). For cytotoxicity, 4 ul/well of CellTiter-Glo reagent was added into the assay plates using an FRD. After 30 min incubation at room temperature, the luminescence intensity was measured using a ViewLux plate reader (PerkinElmer).
On the % scale 0 is the no-effect control and ±100 the full control effect.

Which “activity change, negative = cytotoxicity” value does the source give for NCC1(Cc2noc(=O)[nH]2)CCCCC1 here?
The value was 17.5%.

With CN(C)CCN(C)CCO as the compound, how does the “activity change, negative = cytotoxicity” value read?
The value was 3.59%.

With CC1=NN(c2ccc(S(=O)(=O)O)cc2)C(=O)C1 as the compound, how does the “activity change, negative = cytotoxicity” value read?
The value was 4.55%.

For O=C1NC(c2ccccc2)(c2ccccc2)C(=O)N1COP(=O)(O)O, which “activity change, negative = cytotoxicity” value is on record?
The value was 9%.

With CCCC(CC)c1ccccc1 (stereo not given) as the compound, how does the “activity change, negative = cytotoxicity” value read?
Its value is 14%.

Which “activity change, negative = cytotoxicity” value does the source give for CC1c2ccccc2CN1NC(=O)c1ccc(Cl)c(S(N)(=O)=O)c1 (stereo not given) here?
Its value is 5.83%.

For CC1OCCC1=O (stereo not given), which “activity change, negative = cytotoxicity” value is on record?
The value was 9.33%.

Which “activity change, negative = cytotoxicity” value does the source give for Cc1cccc(Cl)c1 here?
Its value is -9.17%.

For COC(C)(OC)OC, which “activity change, negative = cytotoxicity” value is on record?
The value was -19.1%.

Which “activity change, negative = cytotoxicity” value does the source give for CCC(=O)Oc1ccc2c(c1)CC[C@@H]1[C@@H]2CC[C@@]2(C)[C@H]1C[C@@H](OC(=O)CC)[C@@H]2OC(=O)CC here?
Its value is 7.96%.

With CO[C@@]1(NC(=O)Cc2cccs2)C(=O)N2C(C(=O)O)=C(COC(N)=O)CS[C@@H]21 as the compound, how does the “activity change, negative = cytotoxicity” value read?
The value was 8.86%.

With C=CCCCC as the compound, how does the “activity change, negative = cytotoxicity” value read?
The value was 5.46% [at 78.8 µM].

For CCCCOC(=O)[C@H](C)O, which “activity change, negative = cytotoxicity” value is on record?
Its value is 3.32%.

Which “activity change, negative = cytotoxicity” value does the source give for Cc1ccc(N)cc1S(=O)(=O)O here?
Its value is 11.6%.

Which “activity change, negative = cytotoxicity” value does the source give for Cn1nnc2c(C(N)=O)ncn2c1=O here?
The value was 3.5%.

With CN1CCOC(c2ccccc2)c2ccccc2C1 (stereo not given) as the compound, how does the “activity change, negative = cytotoxicity” value read?
The value was -2.27%.

Which “activity change, negative = cytotoxicity” value does the source give for C=C(C)c1cccc(C(C)(C)N=C=O)c1 here?
The value was 5.46%.

Which “activity change, negative = cytotoxicity” value does the source give for N#Cc1ccccc1O here?
Its value is -12.4%.

For NCc1ccc(S(N)(=O)=O)cc1, which “activity change, negative = cytotoxicity” value is on record?
The value was 10.8%.

Which “activity change, negative = cytotoxicity” value does the source give for O=NN(CCCl)C(=O)NC1CCCCC1 here?
The value was 11.4%.

With O=C(CCCCC(=O)Nc1c(I)cc(I)c(C(=O)O)c1I)Nc1c(I)cc(I)c(C(=O)O)c1I as the compound, how does the “activity change, negative = cytotoxicity” value read?
The value was 2.91%.

For O=C[O][Al]([O]C=O)[O]C=O, which “activity change, negative = cytotoxicity” value is on record?
Its value is 12.5%.

Which “activity change, negative = cytotoxicity” value does the source give for COCCc1ccccn1 here?
The value was 1.01%.

Which “activity change, negative = cytotoxicity” value does the source give for CCCC(=O)Nc1ccc(OCC(O)CNC(C)C)c(C(C)=O)c1 (stereo not given) here?
The value was 15.9%.

With CC(=O)O[C@@H]1CC2CCC1(C)C2(C)C (stereo not given in full) as the compound, how does the “activity change, negative = cytotoxicity” value read?
The value was 2.54%.

Which “activity change, negative = cytotoxicity” value does the source give for CC(=O)CC(=O)OC(C)(C)C here?
The value was 0.72%.

Which “activity change, negative = cytotoxicity” value does the source give for CCCCOCCOC(=O)COc1ccc(Cl)cc1Cl here?
The value was 0.224%.

With CCOc1ccccc1OCC1CNCCO1 (stereo not given) as the compound, how does the “activity change, negative = cytotoxicity” value read?
Its value is -6.26%.

With CN(C)CC/C=C1/c2ccccc2COc2ccc(CC(=O)O)cc21 as the compound, how does the “activity change, negative = cytotoxicity” value read?
Its value is -2.3%.

Which “activity change, negative = cytotoxicity” value does the source give for CCCCSCCCC here?
Its value is 6.64%.

Which “activity change, negative = cytotoxicity” value does the source give for CC(O)CC(C)O (stereo not given) here?
Its value is -5.18%.

For COC(=O)CCCCC(=O)O, which “activity change, negative = cytotoxicity” value is on record?
Its value is -3.12%.

With O=Cc1ccccc1Cl as the compound, how does the “activity change, negative = cytotoxicity” value read?
The value was -19.7%.

For C=C(C)C1CC=C(C)C(=O)C1 (stereo not given), which “activity change, negative = cytotoxicity” value is on record?
Its value is 3.71%.

With CC1(C)Cc2cccc(N)c2O1 as the compound, how does the “activity change, negative = cytotoxicity” value read?
The value was 0.189%.

Which “activity change, negative = cytotoxicity” value does the source give for OCC1(CO)COCOC1 here?
The value was 2.52%.

With CCC(C(=O)OCCN1CCOC(c2ccccc2)C1C)c1ccccc1 (stereo not given) as the compound, how does the “activity change, negative = cytotoxicity” value read?
Its value is 0.729%.

With CC(=O)N[C@@H](CO)C(=O)N[C@@H](CC(=O)O)C(=O)N[C@@H](CCCCN)C(=O)N1CCC[C@H]1C(=O)O (Ac-SDKP-OH) as the compound, how does the “activity change, negative = cytotoxicity” value read?
The value was -0.899%.

Which “activity change, negative = cytotoxicity” value does the source give for COc1cc(OC)nc(O[C@H](C(=O)O)C(OC)(c2ccccc2)c2ccccc2)n1 here?
Its value is 0.542%.

With CCCC(=O)OCCC(C)CCC=C(C)C (stereo not given) as the compound, how does the “activity change, negative = cytotoxicity” value read?
The value was -7.21%.
